From PubChem BioAssay AID1159580 (chemical genetic matrix, 2015)
Hit rate of the full screen: of about 5,500 compounds, about 2,000 (36%) were called active. Another 18% or so got no clear call; they are omitted. The list shows a part of the results. A number with no mark means an inactive call. Cut-off read from the data, not from the text of the source: active = normalized growth mostly below about 0.91 (no sharp cut-off); inconclusive = no clear call, values can overlap the other calls; inactive = mostly above about 0.92.

Assay: chemical genetic growth profiling, strain panel (AID 1159580);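 note: tested at 20 µM; growth read once vehicle control cultures reached saturation at 30 °C; 1 = growth at the plate median or of vehicle wells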
Settings: S. cerevisiae deletion strains, growth OD
[1] = locus YAL040C, strain CLN3, stronger effect = lower value
[2] = locus YCL061C, strain MRC1 (second series), stronger effect = lower value
[3] = locus YDR363W, strain ESC2, stronger effect = lower value
[4] = locus YER002W, strain NOP16, stronger effect = lower value
[5] = locus YGR078C, strain PAC10, stronger effect = lower value
[6] = locus YGR229C, strain SMI1, stronger effect = lower value
[7] = locus YNL175C, strain NOP13, stronger effect = lower value
[8] = locus YNL197C, strain WHI3, stronger effect = lower value
[9] = locus YNL224C, strain SQS1, stronger effect = lower value
[10] = locus YNL322C, strain KRE1, stronger effect = lower value
[11] = locus YOR083W, strain WHI5 (second series), stronger effect = lower value
[12] = locus YDR150W, strain NUM1, stronger effect = lower value
[13] = locus YHR030C, strain SLT2, stronger effect = lower value
[14] = locus YJR075W, strain HOC1, stronger effect = lower value
[15] = locus YMR263W, strain SAP30, stronger effect = lower value
[16] = locus YMR307W, strain GAS1, stronger effect = lower value
[17] = locus YPL241C, strain CIN2, stronger effect = lower value

CC(/C=C/c1cccc(Oc2ccc(F)cc2)c1)N(O)C(N)=O (stereo unspecified) gave a normalized growth [1] of 0.991, a normalized growth [2] of 0.994 and a normalized growth [3] of 0.987. The normalized growth [4] was 1.01, the normalized growth [5] was 1.01 and the normalized growth [6] was 1. The normalized growth [7] was 1, the normalized growth [8] was 0.971 and the normalized growth [9] was 0.984. For the same compound, the normalized growth [10] was 1.01 and the normalized growth [11] was 0.966.
Compound Clc1ccc(C2=CSC3=NCCCN23)cc1 has a normalized growth (locus YAL013W, strain DEP1, stronger effect = lower value) of 0.997, a normalized growth (locus YBR229C, strain ROT2, stronger effect = lower value) of 1.02 and a normalized growth (locus YDL101C, strain DUN1, stronger effect = lower value) of 0.993. It also gave a normalized growth [12] of 0.959, a normalized growth (locus YEL061C, strain CIN8, stronger effect = lower value) of 1 and a normalized growth [5] of 0.992. For the same compound, the normalized growth [6] was 1.01, the normalized growth [13] was 0.986 and the normalized growth (locus YHR087W, strain rtc3, stronger effect = lower value) was 0.994. It also gave a normalized growth (locus YJR043C, strain POL32, stronger effect = lower value) of 0.999, a normalized growth [14] of 0.989 and a normalized growth (locus YLR039C, strain RIC1, stronger effect = lower value) of 0.989. It also gave a normalized growth (locus YLR058C, strain SHM2 (second series), stronger effect = lower value) of 1.01, a normalized growth (locus YLR085C, strain ARP6, stronger effect = lower value) of 1.03 and a normalized growth (locus YLR262C, strain YPT6, stronger effect = lower value) of 0.998. It also gave a normalized growth (locus YML094W, strain GIM5, stronger effect = lower value) of 0.993, a normalized growth (locus YMR219W, strain ESC1, stronger effect = lower value) of 1.01 and a normalized growth [15] of 0.986. The normalized growth [16] was 0.982, the normalized growth (locus YNL153C, strain GIM3, stronger effect = lower value) was 0.995 and the normalized growth (locus YNL298W, strain CLA4 (second series), stronger effect = lower value) was 1.04. For the same compound, the normalized growth [10] was 0.999, the normalized growth (locus YNR030W, strain Alg12, stronger effect = lower value) was 1.01 and the normalized growth (locus YPL055C, strain LGE1, stronger effect = lower value) was 1.03. For the same compound, the normalized growth [17] was 1 and the normalized growth (locus YPR135W, strain CTF4, stronger effect = lower value) was 1.02.
With N=C1Sc2ccccc2C2=NCCCN12 the normalized growth [1] was 1.02, the normalized growth [2] was 1.01 and the normalized growth [12] was 1.04. It also gave a normalized growth [3] of 1.01, a normalized growth [4] of 1.04 and a normalized growth [5] of 1.02. For the same compound, the normalized growth [14] was 0.945, the normalized growth [15] was 1.01 and the normalized growth [16] was 0.872 (active). The normalized growth [7] was 1.04, the normalized growth [8] was 1.02 and the normalized growth [9] was 1.02. The normalized growth [10] was 1.01, the normalized growth [11] was 0.988 and the normalized growth [17] was 1.02.
With OCCOCCN1CCN(C2=Nc3ccccc3Sc3ccccc32)CC1 the normalized growth (locus YAL021C, strain ccr4, stronger effect = lower value) was 1.01, the normalized growth (locus YAL026C, strain drs2, stronger effect = lower value) was 1 and the normalized growth (locus YAL030W, strain snc1, stronger effect = lower value) was 0.992. The normalized growth (locus YBL061C, strain skt5, stronger effect = lower value) was 1.02, the normalized growth (locus YBR009C, strain hhf1, stronger effect = lower value) was 1.02 and the normalized growth (locus YBR023C, strain chs3, stronger effect = lower value) was 1.01. For the same compound, the normalized growth (locus YBR171W, strain sec66, stronger effect = lower value) was 1, the normalized growth (locus YBR231C, strain swc5, stronger effect = lower value) was 1.01 and the normalized growth (locus YBR279W, strain paf1, stronger effect = lower value) was 1.01. For the same compound, the normalized growth (locus YCL011C, strain gbp2, stronger effect = lower value) was 0.993, the normalized growth (locus YCL016C, strain dcc1, stronger effect = lower value) was 0.997 and the normalized growth (locus YCL069W, strain vba3, stronger effect = lower value) was 1.01. It also gave a normalized growth (locus YCR088W, strain abp1, stronger effect = lower value) of 1, a normalized growth (locus YDL005C, strain med2, stronger effect = lower value) of 1 and a normalized growth (locus YDL040C, strain nat1, stronger effect = lower value) of 1. The normalized growth (locus YDR001C, strain nth1, stronger effect = lower value) was 1.01, the normalized growth (locus YDR069C, strain doa4, stronger effect = lower value) was 0.998 and the normalized growth (locus YDR137W, strain rgp1, stronger effect = lower value) was 1. It also gave a normalized growth (locus YDR159W, strain sac3, stronger effect = lower value) of 1, a normalized growth (locus YDR195W, strain ref2) of 0.977 and a normalized growth (locus YDR297W, strain sur2, stronger effect = lower value) of 0.993. It also gave a normalized growth (locus YDR334W, strain swr1, stronger effect = lower value) of 1.01, a normalized growth (locus YDR335W, strain msn5, stronger effect = lower value) of 1.01 and a normalized growth (locus YDR392W, strain spt3, stronger effect = lower value) of 1.02. The normalized growth (locus YEL003W, strain gim4, stronger effect = lower value) was 1, the normalized growth (locus YEL037C, strain rad23, stronger effect = lower value) was 1.01 and the normalized growth (locus YEL061C, strain CIN8 (second series), stronger effect = lower value) was 1. For the same compound, the normalized growth (locus YER015W, strain faa2, stronger effect = lower value) was 1.01, the normalized growth (locus YER016W, strain bim1, stronger effect = lower value) was 1.01 and the normalized growth (locus YER111C, strain swi4, stronger effect = lower value) was 1.01. For the same compound, the normalized growth (locus YER155C, strain BEM2 (second series), stronger effect = lower value) was 0.993, the normalized growth (locus YFR010W, strain ubp6, stronger effect = lower value) was 1.01 and the normalized growth (locus YGL167C, strain pmr1, stronger effect = lower value) was 1. For the same compound, the normalized growth (locus YGL173C, strain kem1, stronger effect = lower value) was 1, the normalized growth (locus YGL227W, strain vid30, stronger effect = lower value) was 0.989 and the normalized growth (locus YGL240W, strain doc1, stronger effect = lower value) was 0.992. For the same compound, the normalized growth (locus YGL253W, strain hxk2, stronger effect = lower value) was 1.02, the normalized growth (locus YHR013C, strain ard1, stronger effect = lower value) was 0.982 and the normalized growth (locus YHR027C, strain rpn1, stronger effect = lower value) was 1. For the same compound, the normalized growth [13] was 0.991, the normalized growth (locus YHR079C, strain IRE1, stronger effect = lower value) was 0.994 and the normalized growth (locus YHR142W, strain chs7, stronger effect = lower value) was 1.02. For the same compound, the normalized growth (locus YJL092W, strain hpr5, stronger effect = lower value) was 1.02, the normalized growth (locus YJL095W, strain BCK1 (second series), stronger effect = lower value) was 1 and the normalized growth (locus YJL095W, strain BCK1, stronger effect = lower value) was 0.999. The normalized growth (locus YJL115W, strain asf1, stronger effect = lower value) was 1, the normalized growth (locus YJL129C, strain trk1, stronger effect = lower value) was 1.02 and the normalized growth (locus YJL154C, strain vps35, stronger effect = lower value) was 1.03. The normalized growth (locus YJL164C, strain tpk1, stronger effect = lower value) was 1.01, the normalized growth (locus YJL166W, strain qcr8, stronger effect = lower value) was 1.01 and the normalized growth (locus YJL187C, strain SWE1, stronger effect = lower value) was 1.01. It also gave a normalized growth (locus YJR066W, strain TOR1, stronger effect = lower value) of 0.978, a normalized growth (locus YKL160W, strain elf1, stronger effect = lower value) of 1 and a normalized growth (locus YKR026C, strain gcn3, stronger effect = lower value) of 1.02. The normalized growth (locus YKR091W, strain srl3, stronger effect = lower value) was 1.01, the normalized growth (locus YLL001W, strain dnm1, stronger effect = lower value) was 0.996 and the normalized growth (locus YLL026W, stronger effect = lower value) was 1. For the same compound, the normalized growth (locus YLL041C, strain sdh2, stronger effect = lower value) was 1.02, the normalized growth (locus YLR027C, strain aat2, stronger effect = lower value) was 1.01 and the normalized growth (locus YLR113W, strain HOG1, stronger effect = lower value) was 1. The normalized growth (locus YLR221C, strain rsa3, stronger effect = lower value) was 1, the normalized growth (locus YLR258W, strain gsy2, stronger effect = lower value) was 1.01 and the normalized growth (locus YLR262C, strain YPT6 (second series), stronger effect = lower value) was 1.03. For the same compound, the normalized growth (locus YLR320W, strain mms22, stronger effect = lower value) was 0.981, the normalized growth (locus YLR342W, strain FKS1, stronger effect = lower value) was 1 and the normalized growth (locus YLR357W, strain rsc2, stronger effect = lower value) was 1.01. For the same compound, the normalized growth (locus YLR370C, strain arc18, stronger effect = lower value) was 1.01, the normalized growth (locus YLR384C, strain iki3, stronger effect = lower value) was 1.01 and the normalized growth (locus YML120C, strain ndi1, stronger effect = lower value) was 1.01. The normalized growth (locus YMR058W, strain fet3, stronger effect = lower value) was 1.01, the normalized growth (locus YMR125W, strain sto1, stronger effect = lower value) was 1.01 and the normalized growth (locus YMR129W, stronger effect = lower value) was 1.01. For the same compound, the normalized growth (locus YMR205C, strain PFK2, stronger effect = lower value) was 0.994, the normalized growth (locus YMR231W, strain pep5, stronger effect = lower value) was 1 and the normalized growth (locus YNL071W, strain lat1, stronger effect = lower value) was 1. It also gave a normalized growth (locus YNL183C, strain NPR1, stronger effect = lower value) of 0.975, a normalized growth (locus YNL209W, strain ssb2, stronger effect = lower value) of 1.01 and a normalized growth (locus YNL248C, strain rpa49, stronger effect = lower value) of 0.977. For the same compound, the normalized growth (locus YNL322C, strain KRE1 (second series), stronger effect = lower value) was 1, the normalized growth (locus YNR049C, strain mso1, stronger effect = lower value) was 1.01 and the normalized growth (locus YOR001W, strain rrp6, stronger effect = lower value) was 0.995. For the same compound, the normalized growth (locus YOR070C, strain gyp1, stronger effect = lower value) was 0.995, the normalized growth (locus YOR080W, strain dia2, stronger effect = lower value) was 1 and the normalized growth (locus YOR083W, strain WHI5, stronger effect = lower value) was 0.991. The normalized growth (locus YOR106W, strain vam3, stronger effect = lower value) was 0.997, the normalized growth (locus YOR231W, strain MKK1, stronger effect = lower value) was 0.981 and the normalized growth (locus YOR265W, strain rbl2, stronger effect = lower value) was 1. It also gave a normalized growth (locus YOR270C, strain vph1, stronger effect = lower value) of 1, a normalized growth (locus YOR290C, strain snf2, stronger effect = lower value) of 1 and a normalized growth (locus YPL051W, strain arl3, stronger effect = lower value) of 1.02. It also gave a normalized growth (locus YPL078C, strain atp4, stronger effect = lower value) of 1.01, a normalized growth (locus YPL106C, strain sse1, stronger effect = lower value) of 1.03 and a normalized growth (locus YPL240C, strain hsp82, stronger effect = lower value) of 1. For the same compound, the normalized growth (locus YPL256C, strain CLN2, stronger effect = lower value) was 0.989.
